From PubChem
Rab9 promoter act – activates the Rab9 promoter. Huh7 Rab9 promoter-luciferase reporter, luminescence, 24 h. Potency, µM (top dose mostly 9.22 µM), hits mostly activators. actives 2.8% (n = 320,000). AID 485297; further: nearly all actives have a fitted effect of over 60% in size
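Stable Rab9-luc Huh7, 1500 cells/well, 2 h settle; cmpd in DMSO, 24 h, 37 °C/5% CO2; luciferase reagent 10 min RT; luminescence.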
SMN2 splice enh – increases expression of the SMN2 splice variant | HEK293 SMN2-luciferase splicing reporter, luminescence, 30-36 h | Potency, µM (doses to about 46.1 µM), most hits filed as activators | actives 2.8% (n = 210,000); further: nearly all actives have a fitted effect of over 55% in size
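HEK293 cells carry an SMN2 […]–luciferase reporter in which exon 7 inclusion puts luciferase in frame. Cells were plated 10-12 h before compound addition, then incubated 30-36 h at 37C. ONE-Glo luminescence was read; sodium butyrate at 4.5 mM final served as control.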
NPC1 prom act – activators of NPC1 promoter; Huh7 NPC1 promoter luciferase reporter, 24 h; Potency, µM (titrated, usually from 9.22 µM), usual class: activators; actives 2.4% (n = 320,000); further: nearly all actives have a fitted effect of over 60% in size
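Readout is luciferase luminescence, reflecting NPC1 promoter activation in stably transfected Huh7 cells after 24 h compound exposure at 37 °C in reduced-serum medium with 10% FBS.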
ELG1 genotox – induces genotoxicity in HEK293T cells with luciferase-tagged ELG1 | HEK293T ELG1-luciferase reporter, luminescence, 16 h | actives 1.3% (n = 330,000) | Potency, µM (doses to about 46 µM), actives largely listed as activators | AID 504466; further: nearly all actives have a fitted effect of over 60% in size
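16 hr compound incubation (37 °C, 5% CO2) of HEK293T cells carrying luciferase-tagged ELG1; luciferase then measured by ONE-Glo luminescence after 30 min at RT.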
FLuc modulator – counter-screen for miR-21 project: firefly luciferase inhibitors or activators. actives 6.9% (n = 360,000). P08659. AID 588342. purified FLuc, Km substrates, luminescence inhibition. Potency, µM (series often up to 57.5 µM), hits mostly inhibitors; further: nearly all actives have a fitted effect of over 55% in size
Target sequence (P08659 whole entry, looked up): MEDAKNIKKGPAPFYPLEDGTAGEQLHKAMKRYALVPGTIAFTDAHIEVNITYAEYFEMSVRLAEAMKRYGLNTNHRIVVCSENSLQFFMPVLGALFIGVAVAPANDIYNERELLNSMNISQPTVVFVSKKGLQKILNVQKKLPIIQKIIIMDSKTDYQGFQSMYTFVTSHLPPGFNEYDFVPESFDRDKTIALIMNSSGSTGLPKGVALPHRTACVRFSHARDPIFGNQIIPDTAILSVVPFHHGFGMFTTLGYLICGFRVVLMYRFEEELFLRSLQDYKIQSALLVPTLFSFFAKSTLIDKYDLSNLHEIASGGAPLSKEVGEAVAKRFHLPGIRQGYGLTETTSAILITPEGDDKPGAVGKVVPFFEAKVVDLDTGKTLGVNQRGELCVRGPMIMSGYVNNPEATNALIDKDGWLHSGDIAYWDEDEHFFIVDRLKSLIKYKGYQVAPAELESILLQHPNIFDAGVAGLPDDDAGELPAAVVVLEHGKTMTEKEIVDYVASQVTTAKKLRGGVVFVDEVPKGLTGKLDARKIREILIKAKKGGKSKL
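Purified P. pyralis luciferase (10nM final) with 10uM D-luciferin and 10uM ATP (Km levels) in 50mM Tris acetate pH 7.5, 10mM Mg acetate, 0.01% Tween-20, 0.05% BSA; qHTS 6-point titration, ~60 µM downward; luminescence read.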
Large screens that a line does not name were inactive. Hits are enriched below; roughly 7.5% of the tested compounds scored in any of these assays. The call rests on the fitted dose curve; in most records, active means well fitted curve in the direction sought with a large enough effect; inconclusive means small, poorly fitted or top-dose-only effect, or another doubt; inactive means no such curve, though single readings can be large; an effect the other way counts as inactive or inconclusive.

Cc1onc(-c2ccccc2)c1C(=O)Nc1nc(-c2ccccc2)cs1	Rab9 promoter act inconclusive, SMN2 splice enh inconclusive, ELG1 genotox inconclusive, FLuc modulator 19µM
O=C(/C=C/c1ccccc1)Nc1cccnc1Oc1ccccc1F	Rab9 promoter act inconclusive, NPC1 prom act inconclusive, FLuc modulator 4.78µM (no result: SMN2 splice enh)
CC(C)c1c(C(=O)N/N=C/c2ccsc2)nnn1-c1nonc1N	FLuc modulator 21µM (no result: SMN2 splice enh)
Cc1cc(NC(=O)c2ccc3c(c2)OCCO3)ccc1NC(=O)c1cc2ccccc2o1	FLuc modulator 2.69µM
O=C(O)/C=C\C(=O)NNC(=O)c1cc(-c2ccccc2)n[nH]1	FLuc modulator 10.7µM (no result: SMN2 splice enh)
CCCCN(C(=O)CSc1n[nH]c(-c2ccc(C)cc2)n1)c1c(N)n(CCCC)c(=O)[nH]c1=O	ELG1 genotox inconclusive, FLuc modulator 8.49µM (no result: SMN2 splice enh)
C=CCn1c(C)nnc1SCC(=O)Nc1nccs1	Rab9 promoter act 0.089µM, NPC1 prom act inconclusive (no result: SMN2 splice enh)
CCCCOc1ccc(CSc2ncn[nH]2)cc1	Rab9 promoter act inconclusive, NPC1 prom act inconclusive, FLuc modulator 7.6µM
CN(C)c1nc(C(N)=O)nc(N2CCOCC2)n1	none
COC(=O)N1C(/C=C/c2ccc3c(c2)OCO3)=Cc2ccccc2C1CC(C)=O (stereo not given)	none (no result: Rab9 promoter act, NPC1 prom act, ELG1 genotox, FLuc modulator)
CC(C)CNC(=O)COCc1cc(-c2ccc3c(c2)OCO3)on1	ELG1 genotox inconclusive, FLuc modulator inconclusive (no result: SMN2 splice enh)
COc1ccc(CNC(=O)c2cc(-c3ccccc3OC)on2)cc1	FLuc modulator 17µM
Cc1ccc(NC(=O)C(=O)NCc2ccc(/C=N/NC(=O)c3c(C)nc4ccccn34)o2)cc1	SMN2 splice enh inconclusive, FLuc modulator 1.69µM
COc1ccc(S(=O)(=O)N2CCOCC2)cc1NC(=O)c1cc2c(s1)CCCC2	none
COc1cccc(-c2noc(-c3ccc(Cl)nc3)n2)c1	Rab9 promoter act inconclusive, SMN2 splice enh inconclusive, NPC1 prom act 3.5µM, ELG1 genotox inconclusive, FLuc modulator inconclusive
CCn1cc(/C=C(\NC(=O)c2ccc(OC)cc2)C(=O)N2CCOCC2)c2ccccc21	none (no result: SMN2 splice enh)
Cc1noc(C)c1COc1cccc(C(=O)Nc2ccc3c(c2)OCO3)c1	FLuc modulator inconclusive
COc1ccc(NC(=O)NCCCCc2ccccc2)c(OC)c1	none (no result: SMN2 splice enh)
O=C(NCCc1c[nH]c2ccccc12)c1c(Cl)nc2sccn12	Rab9 promoter act inconclusive, NPC1 prom act inconclusive
O=S(=O)(Nc1cccc(-c2ccc(N3CCOCC3)nn2)c1)c1ccc(F)c(C(F)(F)F)c1	FLuc modulator 9.5µM (no result: Rab9 promoter act, SMN2 splice enh, NPC1 prom act, ELG1 genotox)
CCOC(=O)COc1ncn(-c2ccccc2)n1	none
CCN1CCN(CC(=O)Nc2nc3ccc(OC)cc3s2)CC1	none
c1ccc(OCc2nnc(-c3ccccc3)o2)cc1	Rab9 promoter act 4µM, SMN2 splice enh 13µM, NPC1 prom act inconclusive, ELG1 genotox inconclusive, FLuc modulator 17µM
CN(C)c1ccc(C(=O)OCC(=O)c2cccs2)cc1	Rab9 promoter act 1.8µM, SMN2 splice enh 6.3µM, NPC1 prom act 3.5µM, ELG1 genotox 8.2µM, FLuc modulator 3.4µM
CC(=O)Nc1ccc(NCC(=O)c2ccccc2)cc1	FLuc modulator 15.1µM (no result: SMN2 splice enh)
O=C1C2C3C=CC(C3)C2C(=O)N1c1ccc(-c2nc3ccccc3o2)cc1 (stereo not given)	Rab9 promoter act 1.4µM, SMN2 splice enh 13µM, NPC1 prom act 1.4µM, ELG1 genotox 1.8µM, FLuc modulator 2.7µM
COc1ccc(C(=O)Nc2ccc3[nH]ncc3c2)cc1	Rab9 promoter act 2.8µM, NPC1 prom act 0.89µM, ELG1 genotox 8.2µM, FLuc modulator 1.9µM (no result: SMN2 splice enh)
O=C(CSc1ncn[nH]1)N/N=C/c1ccc(Br)cc1	FLuc modulator 15µM (no result: SMN2 splice enh)
Cc1ccc(C(=O)NCCn2cc(SCC(=O)Nc3cc(C)on3)c3ccccc32)cc1	Rab9 promoter act inconclusive, ELG1 genotox inconclusive, FLuc modulator 5.36µM
Cc1ccc(-c2cc3c(N=O)c4ccccc4c-3n[nH]2)cc1	Rab9 promoter act inconclusive, ELG1 genotox inconclusive, FLuc modulator 0.095µM
O=C(O)c1ccccc1C(=O)c1ccc2c(c1)N(Cc1ccc(Cl)c(Cl)c1)C(=O)CO2	none
O=C(CSc1ncc(S(=O)(=O)c2ccccc2)c(=O)[nH]1)Nc1ccccc1Cl	none (no result: SMN2 splice enh)
Clc1cccc(-c2nnc(-c3ccccc3)o2)c1	Rab9 promoter act 0.89µM, SMN2 splice enh 13µM, NPC1 prom act 1.4µM, ELG1 genotox 1.2µM, FLuc modulator 1.5µM
COc1cccc(/C=N/NC(=O)c2cnn(-c3ccccc3)c2N)c1	Rab9 promoter act inconclusive, NPC1 prom act inconclusive, FLuc modulator 12µM (no result: SMN2 splice enh)
COc1ccc(CC(=O)OCC(=O)Nc2ccc3c(c2)OCO3)cc1OC	none
COc1ccc(-n2nc(C(=O)NCC(=O)N3CCN(Cc4ccc5c(c4)OCO5)CC3)c3ccccc3c2=O)cc1OC	none
CCc1ccc(NC(=O)C2C3C=CC(C4CC34)C2C(=O)O)cc1 (stereo not given)	SMN2 splice enh inconclusive, FLuc modulator 2.1µM
COc1ccc(-c2cc(C(F)(F)F)nc(SCC(=O)NCc3ccco3)n2)cc1OC	none
Cc1ccc(C)c(NC(=O)c2ccc3c(c2)CCCN3S(C)(=O)=O)c1	none (no result: Rab9 promoter act, NPC1 prom act, ELG1 genotox)
CCCCOc1cccc(/C=N/NC(=O)c2csc(C)c2C)c1	FLuc modulator 7.6µM
O=c1oc(-c2cccs2)nc2sc3c(c12)CCCC3	SMN2 splice enh inconclusive, FLuc modulator 2.39µM
CC1Cc2ccccc2N1C(=O)CSc1nc2ccc(NC(=O)COc3ccccc3)cc2s1 (stereo not given)	none (no result: Rab9 promoter act, SMN2 splice enh, NPC1 prom act, ELG1 genotox)
CCC(C)NC(=O)c1cc2cc(S(=O)(=O)N3CCCCC3)ccc2n1C (stereo not given)	none (no result: Rab9 promoter act, SMN2 splice enh, NPC1 prom act, ELG1 genotox)
Cc1ccc(SCC(=O)NCC2CCCO2)cc1 (stereo not given)	none (no result: SMN2 splice enh)
C=CC1=C2C=C(C3CC3)N(C3CCCC3)C=C2C(=O)C(C)(OC(=O)c2ccco2)C1=O (stereo not given)	none (no result: Rab9 promoter act, NPC1 prom act, ELG1 genotox, FLuc modulator)
